# Measured values from PubChem BioAssay.
# Calls of active or inactive are those of the source.
# How the values were obtained:
# [1] = E. coli DRC41 culture turbidity changes, primary screen, E. coli filamentation inducer project, strain DRC41, OD650, 48 h (AID 1152);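 also: E. coli MC1000 strain DRC41 lacking acrAB efflux pump and sulA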; details: E. coli DRC41 (acrAB sulA), higher = more signal, called active from +8 up or from −8 down
# [2] = small-molecule binders of probe aLefty1, primary screen, biochemical, small-molecule microarray, 635/667 nm fluorescence (AID 1153); details: higher = more signal;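 also: score merges spot fluorescence with signal-to-noise ratio from the scanned slide images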
# [3] = PSAC antagonists in infected red cells, primary screen, cell-based, P. falciparum Indochina, OD700, 1 h (AID 1154); details: P. falciparum Indochina infected RBC osmotic lysis, higher = more signal, called active from +8 up or from −8 down
# [4] = PSAC antagonists in infected red cells, primary screen, cell-based, P. falciparum Indochina, OD700, 2 h (AID 1155);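 also: lysis reports solute entry through the parasite surface anion channel PSAC; channel blockers reduce lysis of infected cells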; details: P. falciparum Indochina infected erythrocytes, osmotic lysis OD700; higher = more signal, called active from +8 up or from −8 down
# [5] = osmotic lysis modulators in infected erythrocytes, primary screen, PSAC antagonist project, cell-based, P. falciparum Indochina, OD700, 3 h (AID 1156); details: higher = more signal, called active from +8 up or from −8 down
# [6] = PSAC antagonists in infected red cells, primary screen, cell-based, P. falciparum Indochina, OD700, 18 h (AID 1157); details: P. falciparum Indochina infected erythrocytes, osmotic lysis OD700, 18 h; higher = more signal, called active from +8 up or from −8 down
# [7] = modulators of S6 phosphorylation in cells, primary screen, cell-based, A549, cytoblot, luminescence, serum-stimulated (AID 1158); details: A549 phospho-S6 cytoblot, 5 h, higher = more signal;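 also: serum-stimulated A549 lung adenocarcinoma cells; signal is phosphorylated S6 detected by cytoblot immunostaining with HRP secondary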
# [8] = target: NADPH oxidase 2 (Homo sapiens) (UniProt P04839); assay: NOX2-dependent H2O2 signal modulators, primary screen, NOX inhibitor project, cell-based, HEK293-NOX2, PMA-stimulated, Amplex Red fluorescence (AID 1159); details: 45 min, higher = more signal, called active from +8 up or from −8 down; also: test concentration not given here
# [9] = target: NADPH oxidase 4 (Homo sapiens) (UniProt Q9NPH5); assay: NOX4-dependent H2O2 signal modulators, primary screen, NOX inhibitor project, cell-based, HEK293-NOX4, tetracycline-induced, Amplex Red fluorescence (AID 1160); details: 45 min, higher = more signal, called active from +8 up or from −8 down
# [10] = target: NADPH oxidase 5 (Homo sapiens) (UniProt Q96PH1); assay: NOX5-dependent H2O2 signal modulators, primary screen, NOX inhibitor project, cell-based, HEK293-NOX5, Amplex Red fluorescence (AID 1161); details: HEK293-NOX5, ionomycin, 45 min, higher = more signal
# [11] = A549 cell viability effects, profiling panel, calcein-AM fluorescence, 48 h, basal (AID 1162); details: higher = more signal; also: test concentration not given here
# [12] = adipocyte viability effects, profiling panel, cell-based, 3T3-L1 adipocytes, calcein-AM fluorescence, 48 h, basal (AID 1163); details: 3T3-L1 adipocytes viability, higher = more signal; also: test concentration not given here
# [13] = HepG2 cell viability effects, profiling panel, calcein-AM fluorescence, 48 h, basal (AID 1164); details: higher = more signal; also: test concentration not given here
# [14] = MM1S cell viability effects, profiling panel, calcein-AM fluorescence, 48 h, basal (AID 1165); details: higher = more signal;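 also: viability of MM1S multiple myeloma cells under basal unstimulated conditions; test concentration not given here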
# [15] = basal RPMI8226 viability, no added stimulus, profiling panel, cell-based, calcein-AM fluorescence, 48 h, PK04 Diversity Set (AID 1166); details: RPMI8226 myeloma viability, higher = more signal;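 also: cells grown under basal conditions without added stimulus; test concentration not given here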
# [16] = basal HepG2 mitochondrial membrane potential changes, profiling panel, cell-based, JC-1 fluorescence, 24 h, 100 nL compound (AID 1167); details: higher = more signal; also: test concentration not given here
# [17] = basal 3T3-L1 adipocyte mitochondrial potential changes, profiling panel, cell-based, JC-1 fluorescence, 3T3-L1 adipocytes, 24 h, 100 nL compound (AID 1168); details: JC-1 mitochondrial fluorescence, higher = more signal, called active from +8 up or from −8 down; also: test concentration not given here
# [18] = basal RPMI8226 mitochondrial membrane potential changes, profiling panel, cell-based, JC-1 fluorescence, 24 h, 100 nL compound (AID 1169); details: RPMI8226 myeloma, JC-1 mitochondrial potential fluorescence, higher = more signal; also: test concentration not given here
# [19] = basal MM1S mitochondrial membrane potential changes, profiling panel, cell-based, JC-1 fluorescence, 24 h, 100 nL compound (AID 1170); details: higher = more signal; also: test concentration not given here
# [20] = A549 lung cancer cell viability effects, profiling panel, resazurin fluorescence, 24 h, PK04 Diversity Set (AID 1171); details: higher = more signal, called active from +8 up or from −8 down; also: test concentration not given here
# Chain of NADPH oxidase 4 (Homo sapiens) (Q9NPH5 whole entry, looked up): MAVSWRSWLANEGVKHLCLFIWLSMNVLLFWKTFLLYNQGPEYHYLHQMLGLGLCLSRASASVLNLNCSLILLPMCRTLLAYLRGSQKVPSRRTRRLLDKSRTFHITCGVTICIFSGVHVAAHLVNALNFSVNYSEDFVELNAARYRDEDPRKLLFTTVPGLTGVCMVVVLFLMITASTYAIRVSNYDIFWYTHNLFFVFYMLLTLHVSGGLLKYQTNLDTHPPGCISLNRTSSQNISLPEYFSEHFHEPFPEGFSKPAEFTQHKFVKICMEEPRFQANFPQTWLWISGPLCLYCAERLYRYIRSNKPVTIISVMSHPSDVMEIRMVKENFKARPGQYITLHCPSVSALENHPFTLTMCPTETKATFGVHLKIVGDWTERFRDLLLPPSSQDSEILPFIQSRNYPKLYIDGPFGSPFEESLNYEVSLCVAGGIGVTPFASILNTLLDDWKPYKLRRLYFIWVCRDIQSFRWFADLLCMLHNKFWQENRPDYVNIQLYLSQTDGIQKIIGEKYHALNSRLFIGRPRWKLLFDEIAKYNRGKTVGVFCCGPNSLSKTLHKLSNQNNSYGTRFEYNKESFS
# Chain of NADPH oxidase 2 (Homo sapiens) (P04839 whole entry, looked up): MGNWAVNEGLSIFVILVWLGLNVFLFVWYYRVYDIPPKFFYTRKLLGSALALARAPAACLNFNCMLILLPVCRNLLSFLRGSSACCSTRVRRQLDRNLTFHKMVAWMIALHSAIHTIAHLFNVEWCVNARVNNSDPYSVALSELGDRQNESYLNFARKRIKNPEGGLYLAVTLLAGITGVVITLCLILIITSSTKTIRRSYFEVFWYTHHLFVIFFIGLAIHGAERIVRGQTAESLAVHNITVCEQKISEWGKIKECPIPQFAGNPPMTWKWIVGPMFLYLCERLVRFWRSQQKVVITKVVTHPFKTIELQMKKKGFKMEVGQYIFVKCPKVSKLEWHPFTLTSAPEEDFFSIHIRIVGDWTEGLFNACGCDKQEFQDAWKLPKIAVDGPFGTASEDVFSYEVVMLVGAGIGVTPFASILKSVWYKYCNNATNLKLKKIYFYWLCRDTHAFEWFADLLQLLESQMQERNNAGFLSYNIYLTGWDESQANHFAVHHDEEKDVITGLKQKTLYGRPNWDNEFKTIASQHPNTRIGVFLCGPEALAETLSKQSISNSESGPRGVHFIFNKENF
# Chain of NADPH oxidase 5 (Homo sapiens) (Q96PH1 whole entry, looked up): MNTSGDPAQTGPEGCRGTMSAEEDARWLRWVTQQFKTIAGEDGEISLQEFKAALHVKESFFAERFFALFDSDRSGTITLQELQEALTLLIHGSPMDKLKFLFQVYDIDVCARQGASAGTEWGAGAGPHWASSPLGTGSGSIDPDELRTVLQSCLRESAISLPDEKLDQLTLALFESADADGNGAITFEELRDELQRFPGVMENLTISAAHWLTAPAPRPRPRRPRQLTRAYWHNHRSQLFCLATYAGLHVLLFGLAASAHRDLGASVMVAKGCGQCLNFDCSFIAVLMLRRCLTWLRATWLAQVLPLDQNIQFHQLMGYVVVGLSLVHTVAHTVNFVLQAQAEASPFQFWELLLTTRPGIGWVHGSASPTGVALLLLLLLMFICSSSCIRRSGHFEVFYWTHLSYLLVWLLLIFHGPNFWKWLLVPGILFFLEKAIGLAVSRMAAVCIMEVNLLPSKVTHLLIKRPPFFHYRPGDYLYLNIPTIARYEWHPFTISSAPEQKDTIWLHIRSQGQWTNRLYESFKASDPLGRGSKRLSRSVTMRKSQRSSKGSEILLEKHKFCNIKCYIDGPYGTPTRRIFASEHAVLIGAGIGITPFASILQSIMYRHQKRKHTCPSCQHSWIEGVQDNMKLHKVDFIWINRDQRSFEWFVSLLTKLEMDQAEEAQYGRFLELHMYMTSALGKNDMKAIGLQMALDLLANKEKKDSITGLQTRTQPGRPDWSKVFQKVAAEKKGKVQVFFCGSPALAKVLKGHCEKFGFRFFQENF
SMILES,z-score [1],composite z-score [2],z-score [3],z-score [4],z-score [5],z-score [6],z-score [7],z-score [8],z-score [9],z-score [10],z-score [11],z-score [12],z-score [13],z-score [14],z-score [15],z-score [16],z-score [17],z-score [18],z-score [19],z-score [20]
COc1ccc(O[C@H]2C=C[C@@H](c3ccccc3)O[C@@H]2COC(=O)CCC(C)=NO[C@H](C)c2cn([C@@H]3COC[C@H]3O)nn2)cc1,0.451 (inactive),-0.0501,5.05 (inactive),0.0624 (inactive),1.63 (inactive),-0.908 (inactive),0.607,-4.13 (inactive),-0.691 (inactive),-4.98,-1.24,-0.547,-1.22,-0.913,-1.22,-1.63,-1.03 (inactive),0.923,-1.25,1.47 (inactive)
CCCCCN1CC=CC23O[C@@H]4C=CCOC(=O)[C@@H]4[C@H]2C(=O)N(CCCCCCO)[C@@H]3C1=O (stereo not given in full),0.191 (inactive),-0.103,2.04 (inactive),-0.0969 (inactive),0.748 (inactive),0.187 (inactive),0.0374,1.24 (inactive),-0.482 (inactive),1.73,-0.262,-0.0159,0.63,1.04,-0.534,-0.429,-0.574 (inactive),-0.343,-0.414,0.444 (inactive)
CC(=O)C[C@H](O)[C@@H](NC(=O)OC(C)(C)C)C(C)C,-0.593 (inactive),-0.196,0.427 (inactive),-0.649 (inactive),1.48 (inactive),-1.64 (inactive),1.63,0.2 (inactive),-0.658 (inactive),-1.63,0.143,0.819,0.0838,-0.476,-0.531,-0.538,-0.0163 (inactive),-0.545,-0.347,-0.289 (inactive)
CCCC[C@H]1OB(O)C[C@H]2C1=C(C)C[C@H]1C(=O)N(C)C(=O)[C@H]12,-0.908 (inactive),-0.147,0.39 (inactive),-0.123 (inactive),-0.974 (inactive),0.0834 (inactive),0.292,-0.76 (inactive),0.332 (inactive),-0.235,-0.203,-0.623,-1.02,-2.27,-0.848,-1.79,-0.467 (inactive),0.391,0.203,-0.794 (inactive)
CC(CCC(=O)OC[C@H]1O[C@H](C#Cc2ccccc2)C=C[C@@H]1Oc1ccc(C)cc1)=NOC[C@@H](O)COCc1ccco1,0.654 (inactive),-0.839,17.7 (active),1.77 (inactive),0.811 (inactive),1.18 (inactive),0.63,-0.0388 (inactive),0.811 (inactive),-0.37,0.303,-0.135,-0.45,-2.4,-2.27,-1.54,0.324 (inactive),-0.31,-1.31,-0.0838 (inactive)
CC(=O)OC[C@H]1O[C@H](CCON=C(C)CCC(=O)OC[C@H]2O[C@H](C#Cc3ccccc3)C=C[C@@H]2Oc2ccc(C)cc2)C=C[C@@H]1OC(C)=O,0.604 (inactive),0.28,8.85 (active),1.43 (inactive),1.02 (inactive),0.931 (inactive),-0.987,-0.772 (inactive),0.384 (inactive),-1.64,-0.572,0.442,0.229,-2.77,-2.73,-0.797,-0.942 (inactive),-0.199,-0.738,0.016 (inactive)
C=CCC(OC(C)=O)[C@@H]1[C@@H](N(Cc2cc3ccccc3o2)C(=O)Cc2ccc(F)cc2)c2cc(OCCCO)ccc2N1C(=O)Cc1ccc(OC)cc1 (stereo not given in full),-0.778 (inactive),-0.06,1.05 (inactive),0.172 (inactive),-0.67 (inactive),-0.133 (inactive),-0.597,0.2 (inactive),0.727 (inactive),-0.743,-0.382,0.569,0.585,-0.0962,0.228,1.16,-0.0927 (inactive),0.774,-0.208,0.331 (inactive)
COc1ccc(-c2ccc3c(n2)CCCN3CC(O)CN2CCCc3nc(C)c(C)cc32)cc1 (stereo not given),0.125 (inactive),0.864,5.76 (inactive),0.894 (inactive),0.661 (inactive),0.0758 (inactive),-0.0509,1.05 (inactive),-0.305 (inactive),-1.35,-0.389,-0.943,0.151,0.676,-0.158,1.58,-0.205 (inactive),-0.108,-0.975,-0.542 (inactive)
COC(=O)CC=C[C@H](C)[C@@H](OCc1ccccc1Br)C(C)C,0.358 (inactive),-0.149,0.644 (inactive),0.673 (inactive),1.01 (inactive),0.589 (inactive),0.104,1.04 (inactive),0.478 (inactive),0.457,0.921,0.0901,1.34,0.426,0.736,0.744,0.319 (inactive),0.00667,-0.822,-0.307 (inactive)
COCCOC(=O)N1C(=O)[C@@]2(c3cc(C#CC4(O)CCCCCC4)ccc31)[C@H](C(=O)N1CCN(c3ncccn3)CC1)[C@H]1C(=O)O[C@H](c3ccccc3)[C@H](c3ccccc3)N1[C@@H]2c1ccc(OCCO)cc1,1.74 (inactive),0.485,11.7 (active),2.25 (inactive),1.35 (inactive),1.19 (inactive),0.372,1.69 (inactive),-0.754 (inactive),1.24,0.514,1.48,-0.118,0.0759,-1.9,-0.866,-0.224 (inactive),-0.479,-0.653,-0.49 (inactive)
C[C@H](c1ccccc1)N1C(=O)[C@H]2[C@@H]3C(=CC[C@H]2C1=O)C(=O)[C@H]1O[C@H]1[C@H]3O,0.0931 (inactive),-0.239,-0.564 (inactive),-0.0275 (inactive),0.163 (inactive),-0.0165 (inactive),-0.836,-0.76 (inactive),-0.156 (inactive),1.13,-1.86,0.265,-4.46,-3.11,-3.94,1.02,1.02 (inactive),-1.03,-2.92,-2.16 (inactive)
C[C@@H](c1ccccc1)N1C(=O)[C@H]2[C@H]3[C@H](O)C=CC(=O)[C@@H]3CC[C@H]2C1=O,-0.0347 (inactive),-0.193,-0.352 (inactive),0.101 (inactive),-0.555 (inactive),-0.284 (inactive),0.674,1.56 (inactive),-0.0276 (inactive),-0.276,-0.0257,0.0344,0.628,-0.438,-0.136,0.457,0.715 (inactive),0.04,0.711,0.165 (inactive)
CN(C)c1ccc(C(O)C2C=CC3C(=O)N(c4ccccc4)C(=O)C3N2Nc2ccccc2F)cc1 (stereo not given),-1.4 (inactive),0.284,4.37 (inactive),1.2 (inactive),0.252 (inactive),0.586 (inactive),-0.288,-2.5 (inactive),-4.43 (inactive),-3.99,-0.225,-0.528,-0.799,-0.343,-1.18,-2.24,-1.08 (inactive),0.109,-0.0359,-0.416 (inactive)
CC(CCN1CCc2nc(-c3ccccc3)c(-c3ccccc3)cc2C1)=NOC(C)CN1CCCCc2nc(C)c(C)cc21 (stereo not given),-0.934 (inactive),-0.106,1.08 (inactive),-0.198 (inactive),0.281 (inactive),0.343 (inactive),-0.0953,-0.839 (inactive),0.405 (inactive),0.108,0.646,0.659,0.797,-1.82,-0.19,4.98,-1.28 (inactive),0.303,0.108,0.935 (inactive)
CC(CCN1CCc2nc(-c3ccccc3)c(-c3ccccc3)cc2C1)=NO[C@@H](C)c1cn([C@H](CO)Cc2ccccc2)nn1,-1.44 (inactive),-0.103,-0.278 (inactive),-1.89 (inactive),0.0934 (inactive),-2.16 (inactive),1.52,-7.26 (inactive),-1.51 (inactive),-4.19,2.69,0.343,1.4,-0.352,-0.0077,1.87,-0.353 (inactive),0.555,0.41,-0.81 (inactive)
CC(CCN1CCCCc2nc(C)c(C)cc21)=NOC(C)CN1CCCCc2nc(C)c(C)cc21 (stereo not given),-2.08 (inactive),0.235,1.38 (inactive),0.329 (inactive),0.964 (inactive),0.587 (inactive),-0.839,-1.47 (inactive),-3.07 (inactive),-1.31,-0.282,-0.0335,-1.12,-2.33,-0.696,3.61,-1.2 (inactive),0.308,-0.16,0.661 (inactive)
CC[C@@H](c1ccccc1)n1c(=O)n2n(c1=O)[C@H]1[C@H](O)[C@@H]3O[C@@H]3C(=NOCC=C(C)CCC=C(C)C)[C@H]1CC2,-1.15 (inactive),-0.241,1.27 (inactive),0.719 (inactive),0.0313 (inactive),0.355 (inactive),-0.45,2.38 (inactive),-1.85 (inactive),-1.35,-0.821,0.722,-1.48,-3.08,-3.74,-2.4,0.151 (inactive),-0.829,0.198,-0.0334 (inactive)
C[C@@H](c1ccccc1)N1C(=O)[C@H]2[C@H]3[C@H](O)[C@H](O)CC(=NOC[C@@H](O)COCc4ccco4)[C@@H]3CC[C@H]2C1=O,-0.224 (inactive),-0.147,0.169 (inactive),0.32 (inactive),-0.478 (inactive),-0.138 (inactive),0.403,0.215 (inactive),-1.51 (inactive),-0.681,0.0517,-0.837,-0.78,0.0485,-0.873,-0.794,-0.519 (inactive),-0.287,-0.542,-0.428 (inactive)
